Source: the supplement of paper PMC10723795
± gives the standard deviation of the averaged measurements.

system: RPE1; assay: nucleolar normality score relative to DMSO (fraction of DMSO control); RPE1 is a non-cancer human cell line; higher = more normal nucleoli (less nucleolar stress)
Description: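 Selected screen hits were validated in hTERT lines (BJ5TA, CHON-002, RPE1) and cancer lines (DLD1, HCT116). Cells were immunostained for nucleolin and UBF and the nucleolar normality score was measured per field of view, with 4 fields per drug. Scores are normalized to each cell line's own DMSO control. Dose and time are not stated for this panel.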

Question: `CC(C)C[C@H](NC(=O)[C@H](CCc1ccccc1)NC(=O)CN1CCOCC1)C(=O)N[C@@H](Cc1ccccc1)C(=O)N[C@@H](CC(C)C)C(=O)[C@@]1(C)CO1` [Carfilzomib] was tested. Which nucleolar normality score did it give?
Answer: 0.501 ± 0.086

Question: With `CC(C)c1cc(C(=O)N2Cc3ccc(CN4CCN(C)CC4)cc3C2)c(O)cc1O` [Onalespib] as the compound, how does the nucleolar normality score read?
Answer: 0.289 ± 0.0093

Question: Which nucleolar normality score does the source give for `CCc1cnn2c(NCc3ccc[n+]([O-])c3)cc(N3CCCC[C@H]3CCO)nc12` [Dinaciclib] here?
Answer: 0.268 ± 0.01

Question: With `CN1CC[C@H](c2c(O)cc(O)c3c(=O)cc(-c4ccccc4Cl)oc23)[C@H](O)C1` [Flavopiridol] as the compound, how does the nucleolar normality score read?
Answer: 0.254 ± 0.019

Question: Which nucleolar normality score does the source give for `CC(C)c1c2cc(-c3ccnc(NC4CCC(NC5CCOCC5)CC4)n3)ccc2nn1C` (configuration not stated) here?
Answer: 0.462 ± 0.015

Question: Which nucleolar normality score does the source give for `COC[C@H](NC(=O)c1cnc(C)s1)C(=O)N[C@@H](COC)C(=O)N[C@@H](Cc1ccccc1)C(=O)[C@@]1(C)CO1` [Oprozomib] here?
Answer: 0.55 ± 0.037

Question: How did the nucleolar normality score turn out when `C=CCNC1=C2C[C@@H](C)C[C@H](OC)[C@H](O)[C@@H](C)/C=C(\C)[C@H](OC(N)=O)[C@@H](OC)/C=C\C=C(/C)C(=O)NC(=CC1=O)C2=O` was run?
Answer: 0.296 ± 0.014

Question: How did the nucleolar normality score turn out when `Cc1cnc(CNC(=O)c2c(=O)c3ccc(N4CCCN(C)CC4)nc3n3c2sc2ccccc23)cn1` was run?
Answer: 0.277 ± 0.066

Question: For `CN(C)CCNC(=O)c1cccn2c(=O)c3cc4ccccc4cc3nc12`, which nucleolar normality score is on record?
Answer: 0.0724 ± 0.012

Question: With `Cc1nc(-c2cn3c(n2)-c2ccc(-c4cnn(C(C)(C)C(N)=O)c4)cc2OCC3)n(C(C)C)n1` [Taselisib] as the compound, how does the nucleolar normality score read?
Answer: 0.376 ± 0.0084

Question: `COc1cccc2c1C(=O)c1c(O)c3c(c(O)c1C2=O)C[C@@](O)(C(=O)CO)C[C@@H]3O[C@H]1C[C@H](N)[C@H](O)[C@H](C)O1` [Doxorubicin] was tested. Which nucleolar normality score did it give?
Answer: 0.133 ± 0.011

Question: How did the nucleolar normality score turn out when `CC(C)n1nc(-c2ccc3oc(N)nc3c2)c2c(N)ncnc21` [Sapanisertib] was run?
Answer: 0.405 ± 0.0078
